Laboratory results from PubChem BioAssay (NCI).
About 83,000 compounds went through this panel and 20% of them were active in at least one assay; those are over-represented in the sample as a whole.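 Compound tested at a single concentration for 48 hours in 96-well plates; a percent growth value below 10 was scored as active.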 A number with no mark means an inactive call. Active and inactive are the calls of the source.

Each compound was assayed on SR leukemia (assay: NCI-60 one-dose screen, 48 h (100 = growth as untreated, 0 = no growth, -100 = all killed)). Conditions: 10 µM unless noted.
`O=C(O)C1CCCN1` (centres undefined) showed a growth of 70%.
In the case of `CN(C)c1nc2c(N)ncnc2n1C1OC(CO)C(O)C1O` (centres undefined), the growth is reported as 99%.
With `CC(C)(C)n1cc(-c2ccnc(NCCNS(=O)(=O)c3ccc(C(F)(F)F)cc3)c2)c(-c2cccc(O)c2)n1` the growth was 8.04% (active).
For `O=C(Oc1ccccc1[N+](=O)[O-])C1CCCN1C(=O)OCc1ccccc1` (centres undefined), the growth was 82.4%.
`O=[N+]([O-])c1ccc(OCCCOc2ccccc2)cc1` gave a growth of 92.3%.
`O=c1[nH]c(NCc2ccccc2)nc2nc(Nc3ccc(NC(=S)Nc4ccccc4)cc3)nc(-c3ccc(O)cc3O)c12` showed a growth of 67.5%.
`COc1ccc(C(=O)N2NC(=O)/C(=C/c3ccc(F)cc3)N=C2c2ccccc2)cc1` gave a growth of 51.5%.
In the case of `CCN(CC)CCOc1ccc(Cl)c(C)c1`, the growth is reported as 92.3%.
Compound `CCCCNC(=O)Oc1ccc(/C(=C(\C)c2ccccc2)c2ccc(OCCN(CC)CC)cc2)cc1` has a growth of 14.5%.
Compound `O=C(O)Cc1cccc(=O)c(O)c1C(=O)O` has a growth of 103%.
For `COC(OC)c1ccccc1`, the growth was 93.9%.
For `CCC(C)/C(=C\C#N)NCCCN/C(=C/C#N)C(C)CC` (centres undefined), the growth was 90.4%.
`Cc1ccc(N2CCN(C(C)C(N)=O)CC2)cc1` (centres undefined) gave a growth of 154%.
For `C[n+]1c(/C=C/c2c(O)ccc3ccccc23)ccc2ccccc21`, the growth was -36.2% (active).
For `Cc1c(C(=O)/C=C/c2csc3ccccc23)[n+](=O)c2ccccc2n1[O-]`, the growth was 13.5%.
`O=C1/C(=C/c2ccccc2)Oc2ccc(O)c(I)c21` showed a growth of 98.2%.
With `CC(C)CC1NC(C)(C)CO1` (centres undefined) the growth was 124%.
`C=C[C@@H]1C[C@H](O)Cc2cc(F)ccc2N1` was tested, and the growth was 73.6%.
`CCCCCc1cc[n+](CC(=O)c2ccc([N+](=O)[O-])cc2)cc1` gave a growth of 73.2%.
`COc1ccc(S(=O)(=O)Nc2cc(/C=C\c3cc(OC)c(OC)c(OC)c3)cc(OC)c2OC)cc1` was tested, and the growth was 9.7% (active).
`O=C(CSC1CCc2ccccc21)N/N=C/c1ccccc1O` (centres undefined) was tested, and the growth was 17.7%.
For `CC(C)(C)n1cc(-c2ccnc(NCCCNS(=O)(=O)c3ccc(Br)cc3)c2)c(-c2cccc(O)c2)n1`, the growth was -16% (active).
`CCOC(=O)/C(C#N)=C1/C(=O)Nc2ccccc21` was tested, and the growth was 149%.
For `COC(=O)c1cc(=O)nc(N/N=C/c2ccco2)s1`, the growth was 87%.
`COc1ccc(-c2nc(/C=C3/C(=O)Nc4ccc(F)cc43)c3ccccn23)cc1` gave a growth of 79.1%.
In the case of `CCCCN(CCCC)C(=O)CC`, the growth is reported as 102%.
Compound `Brc1cccc(-c2cc(-c3ccc4nccnc4c3)[nH]n2)c1` has a growth of 33.8% [25 µM].
Work on `COc1ccc(C(=O)N2NC(=O)/C(=C/c3cn(-c4ccccc4)nc3-c3ccccc3)N=C2c2ccccc2)cc1` yielded a growth of 99.9%.
For `N[C@H]1CN(C(=O)c2cc3cc(Br)c(F)c(F)c3[nH]2)C[C@@H]1O`, the growth was 108%.
Compound `N#Cc1c(-c2ccccc2)nc(SCC(=O)N2CCN(c3ccccc3)CC2)[nH]c1=O` has a growth of 90.6%.
Compound `COc1cc(/C=C/C(=O)c2ccc(Nc3ncnc4cc(OC)c(OC)cc34)cc2)cc(OC)c1` has a growth of 30.6%.
With `Cc1ccc(S(=O)(=O)C2=C3C(=C(c4ccccc4)c4ccccc43)CN(S(=O)(=O)c3ccc(C)cc3)C2)cc1` the growth was 3.89% (active).
With `COC(=O)[C@]12CC[C@@H](C)[C@H](C)[C@@H]1C1=CC[C@@H]3[C@@]4(C)C(C=O)=C[C@@](C)(COC(=O)c5ccco5)[C@@H]4[C@H](O)C[C@@]3(C)[C@]1(C)CC2` the growth was 0.404% (active).
For `CC(C)C(C(=O)NCCN1CCOCC1)N1C(=O)/C(=C/c2ccc(Br)cc2)SC1=S` (centres undefined), the growth was 111%.
In the case of `COc1cc2c(c(OC)c1OC)-c1ccc(N)c(=O)cc1[C@@H](NC(C)=O)CC2`, the growth is reported as 20%.
`CCCCCCCCCCCC(=O)NCCC[N+](C)(C)CC(=O)[O-]` gave a growth of 68.8%.
Compound `Cn1ccc(=O)c(S(N)(=O)=O)c1` has a growth of 72.5%.
Work on `Cc1nn(-c2ccc([N+](=O)[O-])cc2)c2ncnc(NCCc3ccccc3)c12` yielded a growth of 62.3%.
For `Fc1ccc(Nc2ncnc3ccc(-c4cnc5[nH]ccc5c4)cc23)cc1Cl`, the growth was -26.1% (active).
